Experimental data as given in PubChem BioAssay AID1159580 (chemical genetic matrix, 2015).
The campaign covered roughly 5,500 compounds. About 2,000 (36%) were called active. Roughly 18% stayed inconclusive and do not appear here. No stated cut-off is given here; in the data, active means normalized growth mostly below about 0.91 (no sharp cut-off); inconclusive means no clear call, values can overlap the other calls; inactive means mostly above about 0.92. Some of the results follow.

Assay: chemical genetic growth profiling, strain panel (AID 1159580);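 further: tested at 20 µM; growth read once vehicle control cultures reached saturation at 30 °C; 1 = growth at the plate median or of vehicle wells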
Conditions: S. cerevisiae deletion strains, growth OD
[1] = locus YHR030C, strain SLT2, stronger effect = lower value
[2] = locus YHR079C, strain IRE1, stronger effect = lower value
[3] = locus YJL095W, strain BCK1, stronger effect = lower value
[4] = locus YJR066W, strain TOR1, stronger effect = lower value
[5] = locus YLR113W, strain HOG1, stronger effect = lower value
[6] = locus YNL183C, strain NPR1, stronger effect = lower value
[7] = locus YOR231W, strain MKK1, stronger effect = lower value
[8] = locus YPL256C, strain CLN2, stronger effect = lower value

Measured: normalized growth

COc1ccc(C2CC(c3ccccc3)=Nc3ccccc3S2)cc1OC (centres undefined)
inactive: locus YAR019C, strain CDC15, stronger effect = lower value 0.969 | locus YBL105C, strain PKC1, stronger effect = lower value 0.962 | locus YBR135W, strain CKS1, stronger effect = lower value 0.974 | locus YBR136W, strain MEC1, stronger effect = lower value 0.947 | locus YBR160W, strain CDC28, stronger effect = lower value 0.975 | locus YDL017W, strain CDC7, stronger effect = lower value 0.965 | locus YDL028C, strain MPS1, stronger effect = lower value 0.975 | locus YDL101C, strain DUN1, stronger effect = lower value 0.965 | locus YDL108W, strain KIN28, stronger effect = lower value 0.976 | locus YDL132W, strain cdc53, stronger effect = lower value 0.975 | locus YDL214C, strain PRR2, stronger effect = lower value 0.936 | locus YDR052C, strain DBF4, stronger effect = lower value 0.97 | locus YDR054C, strain cdc34, stronger effect = lower value 0.958 | locus YDR226W, strain ADK1, stronger effect = lower value 0.967 | locus YDR477W, strain SNF1, stronger effect = lower value 0.949 | locus YER123W, strain YCK3, stronger effect = lower value 0.939 | locus YER133W, strain GLC7, stronger effect = lower value 0.952 | locus YFL009W, strain cdc4, stronger effect = lower value 0.973 | locus YFL029C, strain CAK1, stronger effect = lower value 0.945 | locus YFR003C, strain YPI1, stronger effect = lower value 0.961 | locus YFR019W, strain FAB1, stronger effect = lower value 0.967 | locus YFR028C, strain CDC14, stronger effect = lower value 0.961 | locus YGR040W, strain KSS1, stronger effect = lower value 0.94 | locus YGR052W, strain FMP48, stronger effect = lower value 1.02 | locus YGR092W, strain DBF2, stronger effect = lower value 0.935 | [1] 0.887 | [2] 0.914 | locus YHR082C, strain KSP1, stronger effect = lower value 0.975 | locus YHR205W, strain SCH9, stronger effect = lower value 0.934 | locus YIL147C, strain SLN1, stronger effect = lower value 0.959 | [3] 0.941 | locus YJL128C, strain PBS2, stronger effect = lower value 0.943 | locus YJL157C, strain FAR1, stronger effect = lower value 0.968 | locus YJR016C, strain ILV3, stronger effect = lower value 0.966 | locus YJR066W, strain TOR1 (second series), stronger effect = lower value 0.901 | [4] 0.938 | locus YKL048C, strain ELM1, stronger effect = lower value 0.968 | locus YKL067W, strain YNK1, stronger effect = lower value 0.956 | locus YKL101W, strain HSL1, stronger effect = lower value 0.927 | locus YKL193C, strain SDS22, stronger effect = lower value 0.976 | locus YKL203C, strain TOR2, stronger effect = lower value 0.965 | [5] 0.889 | locus YLR133W, strain CKI1, stronger effect = lower value 0.948 | locus YLR403W, strain SFP1, stronger effect = lower value 0.929 | locus YML070W, strain DAK1, stronger effect = lower value 0.949 | locus YMR001C, strain CDC5, stronger effect = lower value 0.969 | locus YMR205C, strain PFK2 (second series), stronger effect = lower value 0.95 | locus YMR277W, strain FCP1, stronger effect = lower value 0.97 | locus YNL006W, strain LST8, stronger effect = lower value 0.988 | locus YNL020C, strain ARK1, stronger effect = lower value 0.939 | locus YNL161W, strain CBK1, stronger effect = lower value 0.962 | [6] 0.939 | locus YNL207W, strain RIO2, stronger effect = lower value 0.97 | locus YNL222W, strain SSU72, stronger effect = lower value 0.968 | locus YNL307C, strain MCK1 (second series), stronger effect = lower value 0.974 | locus YOL078W, strain AVO1, stronger effect = lower value 0.975 | locus YOL136C, strain PFK27, stronger effect = lower value 0.946 | locus YOR061W, strain CKA2, stronger effect = lower value 0.94 | locus YOR119C, strain RIO1, stronger effect = lower value 0.949 | [7] 0.918 | locus YOR329C, strain SCD5, stronger effect = lower value 0.97 | locus YPL031C, strain PHO85, stronger effect = lower value 0.932 | locus YPL153C, strain RAD53, stronger effect = lower value 0.958 | locus YPL204W, strain HRR25, stronger effect = lower value 0.948 | locus YPL209C, strain IPL1, stronger effect = lower value 0.975 | [8] 0.879 | locus YPR025C, strain CCL1, stronger effect = lower value 0.966 | locus YPR106W, strain ISR1, stronger effect = lower value 0.971 | locus YPR111W, strain DBF20, stronger effect = lower value 0.97 | strain NNK1, stronger effect = lower value 0.958 | strain TSCII, stronger effect = lower value 0.965

Cc1ncc(C[n+]2csc(CCO)c2C)c(=O)[nH]1
inactive: [1] 1.04 | [2] 1.05 | [3] 0.991 | [4] 0.984 | [5] 0.979 | [6] 0.976 | [7] 1.03 | [8] 1.05
